Experiment [1] can be described thus: Cytotoxicity counterscreen for NFkB agonists and antagonists (AID 624476).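 Note: cells exposed to compound for 48 hours.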 Note: potency is the fitted concentration of half-maximal effect. A general note: A counterscreen serves to expose hits that act by an unwanted route or on another target.
Experiment [2] can be described thus: qHTS Assay for Identification of Small Molecule Agonists for NFkB Signaling Pathway. (AID 624478).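 Note: compounds tested together with TNF alpha at its EC50 of 10 pM; 0% is about no effect.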 The essentials: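 Cells carrying an NFkB response element-driven beta-lactamase gene are co-treated with compound and 10 pM TNF alpha for 5 h, and reporter activity is then read as 460 and 530 nm fluorescence.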
A general note: qHTS replaces the single test concentration by a dilution series.

Experiment [3] in a line: qHTS Assay for Identification of Small Molecule Antagonists for NFkB Signaling Pathway. (AID 624479; calls by dose curve;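 note: pathway stimulated with TNF alpha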; note: potency is the fitted concentration of half-maximal effect).
Experiment [4] in a line: Cell Proliferation Assay against the TMD8 Cell Line (AID 651645).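 Note: cells exposed to compound for 48 h before reading.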 To be noted: TMD8 DLBCL cell line proliferation/viability; at 46.1 µM (top of the series) unless noted. The essentials: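 500 TMD8 cells/well, RPMI + Glutamax, no phenol red, 5% FBS; cpd added immediately; 48 h, 37C, 5% CO2; CellTiter-Glo, luminescence. Controls: DMSO = 100%, bortezomib 9.2 uM final = 0%.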

The nature of experiment [5]: Cell Proliferation Assay against the HBL1 Cell Line (AID 651646).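 Note: cells exposed to compound for 48 h before reading.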 To be noted: HBL1 DLBCL cells; at 46.1 µM (top of the series) unless noted. Summed up:
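500 log-phase HBL1 cells per well in phenol red-free RPMI with 5% FBS were treated with compounds for 48 h at 37 °C, 5% CO2. Viability was read by CellTiter-Glo luminescence, normalized to DMSO (100%) and 9.2 uM bortezomib final (0%).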

Experiment [6] can be described thus: Cell Proliferation Assay against the TMD8 Cell Line (Caspase readout at 16 hrs) (AID 651712). Note: potency is the fitted concentration of half-maximal effect. The essentials: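 TMD8 cells (500/well) in phenol-red-free RPMI with glutamine, 5% FBS, were exposed to compounds for 16 h at 37 °C. Caspase 3/7 activation was read by Caspase-Glo luminescence; percent activity normalised to DMSO (0%) and 9.2 uM bortezomib final (100%).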

The nature of experiment [7]: Cell Proliferation Assay against the TMD8 Cell Line (Caspase readout at 8 hrs) (AID 651713). Note: potency is the fitted concentration of half-maximal effect. The essentials: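 Percent activity derived from Caspase-Glo signal, DMSO set to 0% and bortezomib (9.2 uM final) to 100%. TMD8 cells were exposed to compound for 8 h in RPMI with 5% FBS.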
Experiment [8] concerns the target Glucagon-like peptide 1 receptor (Homo sapiens) (UniProt P43220). The experiment in a line: qHTS of GLP-1 Receptor Agonists: LOPAC Validation (AID 624148).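 Note: 0% is about no effect; higher luminescence signal means agonism.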 The essentials:
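HEK293 cells stably co-expressing a cAMP-responsive luciferase reporter and a hypersensitive GLP-1R were plated 12 h at 37 °C and exposed to compounds for 4-6 hr at 37 °C, 5% CO2. Luminescence was read 12 min after adding detection reagent.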

Experiment [9] can be described thus: qHTS of Nrf2 Activators: LOPAC Validation (AID 624149). Note: 0% is about no effect. The essentials: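 ARE reporter activation measured in AREc32 firefly luciferase cells after 24 hr compound exposure; Steady-Glo luminescence.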
Experiment [10] in a line: HTS Assay for Allosteric Antagonists of the Human D2 Dopamine Receptor: Hit Validation in HTRF (AID 624455).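 Note: stable D1 dopamine receptor cell line scored for blocking the D1 response; % is set by controls: 0 for no effect and ±100 for the full control effect.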 Summed up:
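Signal from an HTRF read-out in D1-expressing stable cells gave hit activity as inhibition of the D1 response.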

A short description of experiment [11]: qHTS assay for small molecule agonists of the antioxidant response element (ARE) signaling pathway (AID 651741; active = well fitted activation curve with a large enough effect in the signal ratio; the % refers to the signal ratio; note: % of control where 0% means no effect). The essentials:
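ARE-bla HepG2 cells (beta-lactamase reporter under ARE control) were plated at 2,000 cells/well, preincubated 5 h at 37 C/5% CO2, then treated with DMSO-dissolved compounds for 16 h at 37 C; LiveBLAzer B/G FRET substrate added, fluorescence read after 2 h at room temperature.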

Experiment [12] is described as follows: qHTS assay for small molecule activators of the p53 signaling pathway (AID 651743; active = well fitted activation curve with a large enough effect in the signal ratio, not every such curve was filed as active; the % refers to the signal ratio; note: potency is the fitted concentration of half-maximal effect; for activation: % of control where 0% means no effect). To be noted: HCT-116 p53RE-bla, beta-lactamase FRET ratio, 16 h; activation: stronger effect = higher value. The essentials: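 p53RE-bla HCT-116 cells with a stably integrated beta-lactamase reporter under p53 response elements were plated, rested 5 hours at 37 C/5% CO2, then exposed to compounds in DMSO for 16 hours at 37 C. LiveBLAzer B/G FRET substrate was read after 2 hours at room temperature.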

A short description of experiment [13]: qHTS assay for small molecule disruptors of the mitochondrial membrane potential - 1 hr assay (AID 651754; calls by dose curve; note: % is set by controls: 0 for no effect and ±100 for the full control effect; nearly all actives have a fitted effect of over 35% in size). The essentials: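 Steps: seed HepG2 cells and let attach overnight; pin-transfer compound or vehicle; incubate 1 hr at 37C; add Mito-MPS dye for 30 min; read two-channel fluorescence for monomer and aggregate forms.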
Experiment [14] in a line: qHTS assay for small molecule disruptors of the mitochondrial membrane potential - 5 hr assay (AID 651755; calls by dose curve; note: % is set by controls: 0 for no effect and ±100 for the full control effect; nearly all actives have a fitted effect of over 40% in size). The essentials:
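HepG2 cells, attached overnight at 37C, were exposed to compound or DMSO for 5 hr at 37C, 5% CO2. Mito-MPS dye was then added for 30 min, and fluorescence read at 490/535 nm (monomers) and 540/590 nm (aggregates).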

For experiment [15], the target named is Tumor necrosis factor (Homo sapiens) (UniProt P01375). The experiment in a line: qHTS assay to identify small molecules that stimulate Tumor Necrosis Factor-alpha (TNF-alpha) secretion (AID 651757; active = well fitted curve in the direction sought with a large enough effect in the signal ratio; the % refers to the signal ratio; note: 0% is about no effect). Summed up:
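Secreted TNF-alpha from compound-treated THP-1 cells (17 hrs, 37 C) was quantified with a homogeneous time-resolved fluorescence antibody assay.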

The nature of experiment [16]: qHTS assay for small molecule activators of the nuclear factor-kappa B (NF-kB) signaling pathway (AID 651749; active = well fitted activation curve with a large enough effect in the signal ratio; the % refers to the signal ratio; note: % of control where 0% means no effect). Conditions: NF-kB-bla ME-180 cells, beta-lactamase FRET ratio, 16 h; stronger effect = higher value. The essentials: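 ME-180 cells stably carrying a beta-lactamase reporter under an NF-kB response element were exposed to compound or DMSO vehicle for 16 hr at 37C, 5% CO2. Pathway activation was read by FRET, since reporter expression disrupts FRET.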

A short description of experiment [17]: qHTS assay for environmental chemicals that activate the Aryl hydrocarbon Receptor (AhR) signaling pathway (AID 651777). Note: % of control where 0% means no effect; nearly all actives have a fitted effect of over 15% in size. Conditions: 1A2-DRE human hepatoma cells, luciferase, 24 h; activation: stronger effect = higher value. The essentials:
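Luminescence (One-Glo, 30 min, room temperature) reports AhR-driven luciferase in stably transfected human hepatoma cells bearing DRE and CYP1A2 promoter. Cells (1,200/well) were treated with compound for 24 hr at 37 C in qHTS format.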

The nature of experiment [18]: qHTS assay to identify small molecules that stimulate interleukin-8 (IL-8) secretion (AID 651758; active = well fitted activation curve with a large enough effect in the signal ratio; the % refers to the signal ratio; note: 0% is about no effect). The essentials: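 THP-1, 2000 cells/well; cpd 16 h, 37 C; add cryptate + XL665 anti-IL-8 Abs; RT 1-3 h; TR-FRET read.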
Experiment [19] is described as follows: qHTS of Trypanosoma Brucei Inhibitors: LOPAC Validation (AID 624147). Note: potency is the fitted concentration of half-maximal effect. Summed up:
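T. brucei PYK with substrate was exposed to pin-transferred compounds across a concentration series, then started with 130 uM ADP (final). After 45 min at room temperature, Kinase-Glo Plus luminescence was read, normalized and curve-fitted.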

Consider 16 molecules from PubChem BioAssay (NCATS).

Where “and” joins values, the source holds several entries; their conditions need not be identical. Equal values may be shown once. Records with an inconclusive call do not appear. Calls of active or inactive are those of the source. Unless noted, calls come from the whole dose curve; as a rule, active = well fitted curve in the direction sought with a large enough effect; inconclusive = small, poorly fitted or top-dose-only effect, or another doubt; inactive = no such curve, though single readings can be large; an effect the other way counts as inactive or inconclusive.

Tumor necrosis factor (Homo sapiens), sequence (P01375 whole entry, looked up): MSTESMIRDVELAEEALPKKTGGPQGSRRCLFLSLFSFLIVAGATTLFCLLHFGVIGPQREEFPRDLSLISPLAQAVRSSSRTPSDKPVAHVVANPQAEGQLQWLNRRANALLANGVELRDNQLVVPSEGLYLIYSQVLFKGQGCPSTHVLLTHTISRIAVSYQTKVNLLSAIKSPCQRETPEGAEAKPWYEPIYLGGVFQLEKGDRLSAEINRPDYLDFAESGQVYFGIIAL
Glucagon-like peptide 1 receptor (Homo sapiens), sequence (P43220 whole entry, looked up): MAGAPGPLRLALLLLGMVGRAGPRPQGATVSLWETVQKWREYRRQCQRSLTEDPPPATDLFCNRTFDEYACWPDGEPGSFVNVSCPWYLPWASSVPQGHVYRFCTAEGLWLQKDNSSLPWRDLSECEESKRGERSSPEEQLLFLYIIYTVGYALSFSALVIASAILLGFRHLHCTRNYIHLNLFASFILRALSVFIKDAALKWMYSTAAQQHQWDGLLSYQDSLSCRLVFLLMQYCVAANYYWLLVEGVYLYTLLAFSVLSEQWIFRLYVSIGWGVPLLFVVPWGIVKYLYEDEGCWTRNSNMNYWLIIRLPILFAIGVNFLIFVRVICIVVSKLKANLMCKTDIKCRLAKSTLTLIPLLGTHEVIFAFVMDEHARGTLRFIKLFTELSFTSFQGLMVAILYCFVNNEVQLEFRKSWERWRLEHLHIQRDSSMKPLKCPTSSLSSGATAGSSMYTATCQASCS

On to `CC(C)C[C@H](NC(=O)[C@H](Cc1ccccc1)NC(=O)c1cnccn1)B(O)O`, for which the Potency in experiment [1] was 0.0093 µM (active); in experiment [3], 0.0053 µM (active); in experiment [6] it was 0.0026 µM (active); in experiment [7], 0.833 µM (active). In [2], the molecule was called inactive. In addition, in experiment [4], the viability (% of control) amounted to 1.72%. For the same molecule, in experiment [5], the viability, percent of control turned out to be 3.27%.
For `CCN(CC)CCOc1ccc(Nc2ncc3cc(-c4c(Cl)cccc4Cl)c(=O)n(C)c3n2)cc1`, the figures for the Potency in experiment [1], in [3] and in [7] were 2.35 µM (active), 7.49 µM (active) and 26.4 µM (active), respectively. Further, the result in [2] was inactive. In addition, in experiment [4], the viability (% of control) is 0.582%. In addition, in experiment [5], the viability, percent of control was determined as 1.36%.
Turning to `Oc1ccc2ccccc2c1SSc1c(O)ccc2ccccc12`, the molecule was classed as inactive in experiment [8], in experiment [9] and in [10].
For `COc1c2occc2cc2ccc(=O)oc12`, the Potency entry in [11], in experiment [13], in experiment [14] and in experiment [15] was “inactive” in each case. The activation in experiment [12] is -0.24% (inactive) and -0.96% (inactive).
For `Nc1nc(Cl)nc2c1ncn2[C@H]1C[C@H](O)[C@@H](CO)O1`, the Potency was 27 µM (active) in experiment [1] and 0.501 µM (active) in experiment [12]. Besides, the outcome in experiment [2] was inactive. The Potency result in experiment [3] and in [6] was “inactive” each time. In addition, the viability (% of control) in experiment [4] is -0.421% [at 92.2 µM]. In addition, the activation in experiment [16] was 0.321% (inactive); in experiment [17] it was 1.52% (inactive).
Consider `CS(=O)(=O)OCCCCOS(C)(=O)=O`, for which the activation in [12] is 1.64% (inactive) and 0.944% (inactive) and -3.49% (inactive); in experiment [17], 2.49% (inactive) and 0.0953% (inactive) and 0.509% (inactive). Also, the Potency entry in experiment [13], in experiment [14] and in [15] was “inactive” in each case. Further, the outcome in [18] was inactive.
For `CCCc1cc(=O)[nH]c(=S)[nH]1`, the Potency entry in [11] and in [15] was “inactive” in each case. Also, the activation in experiment [12] is 0.119% (inactive) and 0.547% (inactive); in [17], 0.594% (inactive) and 1.79% (inactive).
As for `CCc1nc(N)nc(N)c1-c1ccc(Cl)cc1`, the Potency entry in [15] is “inactive”. Besides, the molecule was called inactive in [18]. In addition, the activation in experiment [17] is 1.47% (inactive) and 0.312% (inactive).
For the molecule `Cc1nc(Nc2ncc(C(=O)Nc3c(C)cccc3Cl)s2)cc(N2CCN(CCO)CC2)n1`, in [2], the molecule was classed as inactive. In addition, the Potency in [3] was 16.8 µM (active). In addition, in experiment [4], the viability (% of control) was found to be 8.11%. The viability, percent of control in experiment [5] amounted to 27.1%. The Potency entry in [7] is “inactive”.
`CC(=O)Nc1ccc(O)cc1`: the Potency result in experiment [11] and in experiment [15] was “inactive” throughout. Moreover, the activation in experiment [17] was 1.7% (inactive) and -0.186% (inactive).
Consider `Cc1ccc(NC(=O)c2ccc(CN3CCN(C)CC3)cc2)cc1Nc1nccc(-c2cccnc2)n1`, for which the Potency entry in [1] is “inactive”. Moreover, the result in [2] was inactive. Besides, in [4], the viability (% of control) came to 48.3%. Moreover, the viability, percent of control in [5] turned out to be 38%.
Turning to `Cc1cccc(-c2[nH]ncc2-c2ccc3ncccc3n2)n1`, the Potency result in experiment [1], in [6] and in experiment [7] was “inactive” in each case. The result in experiment [2] was inactive. Further, the Potency in [3] was 13.7 µM (active). In addition, the viability (% of control) in experiment [4] is 76.5% [at 92.2 µM]. The viability, percent of control in experiment [5] turned out to be 116% [at 92.2 µM].
As to `O=c1c(O)c(-c2cc(O)c(O)c(O)c2)oc2cc(O)cc(O)c12`, the call in experiment [8], in [9] and in experiment [10] was inactive.
In the case of `CCN(CC)C(=S)SSC(=S)N(CC)CC`, the Potency in experiment [19] was 9.53 µM (active). The molecule was called inactive in experiment [8]. Further, the Potency result in experiment [11] is “inactive”. In addition, the activation was 4.22% (inactive) in [12] and 0.724% (inactive) in [16].
Turning to `c1ccc2[nH]c(-c3cscn3)nc2c1`, the Potency result in [11] and in experiment [15] was “inactive” throughout. In addition, the activation in experiment [16] was -1.73% (inactive) and -1.48% (inactive).
Turning to `COc1cc2c(N3CCN(C(=O)Nc4ccc(OC(C)C)cc4)CC3)ncnc2cc1OCCCN1CCCCC1`, in [2], the outcome was inactive. Also, the Potency result in experiment [3] was “inactive”. Moreover, the viability (% of control) in experiment [4] was 19.9%. Besides, the viability, percent of control in experiment [5] is 15.5%.
